Hits are enriched below; roughly 7.9% of the tested compounds scored in any of these assays.
MCF10A rerep: A quantitative high throughput screen for small molecules that induce DNA re-replication in MCF 10a normal breast cells; MCF 10A DNA re-replication, Hoechst nuclear intensity, 48 h; Potency, µM (series often up to 46.1 µM), for inactives: top-dose activity, positive = re-replication, hits mostly activators; 350,000 compounds, 2.9% hits; AID 624296, 2012; also: % of control where 0% means no effect; nearly all actives have a fitted effect of over 50% in size
HT1080-NT tox: qHTS for induction of synthetic lethality in tumor cells producing 2HG: qHTS for the HT-1080-NT fibrosarcoma cell line. HT-1080-NT fibrosarcoma viability, CellTiter-Glo ATP luminescence, 48 h. Potency, µM (series often up to 46.1 µM), for inactives: at the top dose activity, negative = less viability, actives largely listed as cytotoxic. 360,000 compounds, 1.6% hits;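 also: NT is the 2HG producing partner of a matched IDH1 knockdown line; 0% = DMSO-treated cells and -100% = media-only wells without cells; nearly all actives have a fitted effect of over 55% in size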
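Viability of the 2HG-overproducing fibrosarcoma line after 48 hours of compound exposure at 37 degrees C was determined by luminescence with CellTiter-Glo, and concentration-effect curves were then fitted and categorized.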
HT1080 IDH1KD tx: qHTS for induction of synthetic lethality in tumor cells producing 2HG: qHTS for the HT-1080-IDH1KD cell line; HT-1080 IDH1 knockdown viability, ATP luminescence, 48 h; Potency, µM (doses to about 46.1 µM), without a hit: at the highest dose activity, negative = toxicity, hits mostly cytotoxic; 360,000 compounds, 2% hits;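 also: 0% = DMSO wells and -100% = cell-free medium wells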
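Cytotoxicity counter-line: IDH1KD HT-1080, 48 h, CellTiter-Glo. Curves classed by r2, magnitude and activity.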
KB-V1 cytotox: qHTS assay for MDR1-selective chemotherapeutics: Primary screen using the drug-selected MDR subline cells KB-V1. KB-V1 MDR cells viability, CellTiter-Glo, 72 h. Potency, µM (titrated, usually from 46.1 µM), hits mostly cytotoxic. 400,000 compounds, 3.4% hits. AID 1347076, 2019; also: % is scaled to controls: 0 for no effect and ±100 for the full control effect; nearly all actives have a fitted effect of over 60% in size
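Following 72 h at 37 degrees C with compound, KB-V1 cell viability was read by CellTiter-Glo luminescence, medium being phenol-red-free DMEM plus 10% FBS; concentration-response parameters came from normalized, curve-fitted qHTS data.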
KB-3-1 tox: qHTS assay for MDR1-selective chemotherapeutics: Primary screen using the parental adenocarcinoma cell KB-3-1 | KB-3-1 viability, CellTiter-Glo ATP luminescence, 72 h | Potency, µM (top dose mostly 46.1 µM), most hits filed as cytotoxic | 400,000 compounds, 1.4% hits; also: % is scaled to controls: 0 for no effect and ±100 for the full control effect; nearly all actives have a fitted effect of over 60% in size
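Cytotoxicity measured as CellTiter-Glo luminescence after 72 h at 37 C. Compound titrations were pinned onto drug-naive KB-3-1 parental adenocarcinoma cells grown in DMEM with 10% FBS, and normalized data fitted to concentration-response curves.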
SW480 rereplic: A quantitative high throughput screen for small molecules that induce DNA re-replication in SW480 colon adenocarcinoma cells. SW480 DNA re-replication, Hoechst DNA content imaging, 48 h. Potency, µM (doses to about 46.1 µM), without a hit: at the highest dose re-replication activation, usual class: activators. 340,000 compounds, 1.8% hits; also: % of control where 0% means no effect; nearly all actives have a fitted effect of over 55% in size
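Quantitative HTS format with DMSO vehicle controls; 48 hr drug incubation at 37 C, then 40 min Hoechst staining and scanning imager measurement at 405 nm excitation.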
The depositor's hits bear a star; i = inactive; ? = inconclusive; / = no result shown; [ ] = dose if it differs, or a comment. Calls follow the shape of the dose curve; as a rule, active = well fitted curve in the direction sought with a large enough effect; inconclusive = small, poorly fitted or top-dose-only effect, or another doubt; inactive = no such curve, though single readings can be large; an effect the other way counts as inactive or inconclusive. Potency is read from the fitted curve at half-maximal effect.

SMILES | MCF10A rerep | HT1080-NT tox | HT1080 IDH1KD tx | KB-V1 cytotox | KB-3-1 tox | SW480 rereplic
C[C@@H]1CN([C@@H](C)CO)C(=O)c2cc(C#Cc3ccccc3)cnc2O[C@H]1CN(C)C(=O)c1ccccc1F | / | -17.6% | -4.6% | i | i | /
Cc1nc2ccccc2c(=O)n1/N=C/c1ccc(N(C)C)cc1 | 10.9% | 14.2% | 3.0% | i | i | -2.6%
COc1ccc(NC(=O)CCN(c2ccc(OC)cc2)S(=O)(=O)c2ccc(C)c(C)c2)cc1 | 8.6% | -6.4% | -2.9% | 8.2µM* | i | 7.7%
CCOC(=O)C1CCN(C(=O)C2CCN(S(=O)(=O)c3cc(Cl)ccc3Cl)CC2)CC1 | -2.4% | 8.1% | -26.7% | 23.1µM* | i | -2.6%
COCc1cc(C)nc(OCC(=O)N/N=C/c2ccc(O)cc2)c1C#N | -0.8% | -1.0% | -19.7% | i | i | 18.4µM*
O=C(Nc1nccs1)c1nc[nH]c1C(=O)NCc1ccccc1 | 0.2% | ? | 0.82µM* | i | ? | 1.8%
COc1ccc([C@H]2[C@H](C(=O)OC(C)(C)C)N3N=Cc4ccccc4C3C23C(=O)c2ccccc2C3=O)cc1OC (stereo partly specified) | 3.2% | -6.9% | -0.4% | 8.2µM* | i | -3.0%
NC(CCc1ccccc1)c1csc(Nc2ccc(C(=O)NCCCO)cn2)n1 (stereo unspecified) | / | ? | -0.6% | i | i | /
C=C1C(=O)O[C@@H]2[C@H]3O[C@]3(C)CC/C=C(\C)CC[C@@H]12 | 4.11µM* | 9.2µM* | 18.4µM* | i | i | -13.4%
CC(=O)c1cccc(N(C(=O)CNC(=O)c2ccco2)C(C(=O)NC2CCCC2)c2ccco2)c1 (stereo unspecified) | 0.8% | 22.2% | 5.9% | i | i | -10.4%
COc1ccc(NC(=O)c2sc3nc4c(cc3c2N)CCCCCC4)cc1Cl | / | / | / | i | ? | /
CCn1cc(C(=O)N2CCN(c3ccc(F)cc3)CC2)c2cc(OC)c(OC)cc2c1=O | 0.0% | -1.9% | -2.0% | i | i | ?
Cc1[nH]c2ccccc2c1C1=CC(=O)C=CC1=O | 28.7% | -12.8% | 20.6µM* | i | ? | ?
COc1ccc(-c2nnc(NC(=O)c3ccc(S(=O)(=O)N4COCC4(C)C)cc3)o2)cc1 | 18.1%[9.22 µM] | ? | 8.2µM* | ? | ? | ?
Cc1oc(-c2ccccc2F)nc1CN1CCC(C(=O)NCc2ccco2)CC1 | 14.3% | 3.9% | 0.7% | i | i | 8.5%
Cn1nccc1NC(=O)CSCC(=O)O | 8.2µM* | 19.4% | 8.6% | i | i | -54.4%
COC(=O)c1sc2nc(CSc3ccc(Br)cc3)[nH]c(=O)c2c1C | 14.6µM* | 1.0% | 0.4% | i | i | -4.1%
C/C(=N\Nc1nc(C)cc(-c2ccccc2)n1)c1ccc(C)o1 | 26.2% | -0.1% | -9.8% | ? | i | 6.5%
CCCOC(=O)c1ccc(Cn2nnc3sc4c(c3c2=O)CCC(C)C4)cc1 (stereo unspecified) | / | / | / | i | i | /
O=S(=O)(c1ccc(OC(F)(F)F)cc1)N1CCN(c2nc(-c3ccccc3)nc3ccccc23)CC1 | / | / | / | i | i | /
C=CCS/C(N)=N\N=C\c1cc(Br)cc([N+](=O)[O-])c1O | 14.5% | -13.4% | -17.3% | i | i | -0.6%
O=C(/C=C/c1ccc(O)c([N+](=O)[O-])c1)c1ccc2ccccc2c1 | 7.31µM* | -14.4% | ? | i | i | ?
CCOC(=O)c1c(NC(=O)CC)sc(C(=O)NC2CCCC2)c1C | -0.8% | 0.4% | 7.5% | i | i | -4.8%
COc1ccc(CN2CCC(C(=O)NC(C)c3cccc4ccccc34)CC2)cc1 (stereo unspecified) | / | -16.3% | -14.2% | i | i | /
Cc1ccc(C(=O)Nc2ccc(-c3nc4ccccc4[nH]3)cc2)cc1Br | / | / | / | i | i | /
SMILES | MCF10A rerep | HT1080-NT tox | HT1080 IDH1KD tx | KB-V1 cytotox | KB-3-1 tox | SW480 rereplic
C/C(=N\NC(=O)c1cc(-c2cccnc2)nc2ccccc12)c1ccccc1O | ? | -11.5% | 9.2µM* | 6.51µM* | i | 24.2%
COc1ccccc1N1CCN(C(=O)c2cc(S(=O)(=O)N3CCC(C)CC3)cn2C)CC1 | / | / | / | i | i | /
O=C(O)/C(=C\c1ccc(Cl)c([N+](=O)[O-])c1)c1ccc(S(=O)(=O)N2CCCC2)s1 | 5.7% | 0.5%[9.24 µM] | -0.3% | i | i | -0.8%
CN(C1=C(N2CCOCC2)C(=O)c2ccccc2C1=O)c1ccccc1 | 9.7% | -17.4% | -28.3% | 11.6µM* | i | 5.8%
CCOC(=O)C1CCN(C(c2ccccc2)c2c(O)cc(C)n(Cc3ccco3)c2=O)CC1 (stereo unspecified) | / | / | / | i | i | /
O=C1CN(C(=O)CCCc2c[nH]c3ccccc23)c2ccccc2N1 | 15.8µM* | -15.9% | -0.9% | i | i | 0.2%
CC(CCc1ccccc1)NC(=O)C1CCN(S(=O)(=O)N2CCOCC2)CC1 (stereo unspecified) | ? | 10.7% | 25.1% | 20.6µM* | i | -2.8%
C=CCn1c(=NC(=O)c2ccc(S(=O)(=O)N3CCc4ccccc4C3)cc2)sc2cc(S(N)(=O)=O)ccc21 | 9.2µM* | 13µM* | 20.6µM* | ? | i | ?
O=S(=O)(/N=C(/Nc1cccc2ccccc12)c1ccccc1)c1cccs1 | 4.2% | -5.8% | -1.5% | i | ? | 4.9%
CCN(CC(=O)Nc1c(F)cccc1F)C(=O)c1ccc(S(=O)(=O)N2CCCCCC2)cc1 | 2.2% | 4.5% | 4.3% | ? | i | -5.1%
CN(CC(=O)Nc1c(Cl)cccc1Cl)C(=O)c1cc(-c2cccs2)nn1-c1ccccc1 | ? | 6.9% | 4.1% | 4.11µM* | i | -0.1%
CC(C)c1ccc(NC(=O)c2ccc(F)c(S(=O)(=O)N3CCc4ccccc4C3)c2)cc1 | / | / | / | i | i | /
COC(=O)c1ccccc1S(=O)(=O)N(Cc1ccco1)Cc1cc2cc(OC)ccc2[nH]c1=O | -1.9% | -1.2% | -21.8% | 8.2µM* | i | -0.5%
CN1C(=O)/C(=C\c2ccccc2OCc2ccccc2)SC1=S | 1.3% | 0.4% | -0.3% | i | i | -2.2%
COc1ccc(CNC(=O)CCNS(=O)(=O)c2cc(Br)cnc2N)cc1 | 3.0% | 28.0% | 0.9% | i | i | ?
CCOc1cc(/C=C2\CN(C)C/C(=C\c3ccc(O)c(OCC)c3)C2=O)ccc1O | 0.731µM* | 4.11µM* | 4.61µM* | 20.6µM* | 7.31µM* | 1.64µM*

Assay outcomes from PubChem.
